Reference: PubChem BioAssay (NCI)
This is part of a sample that, as a whole, favours compounds with a hit. Of some 83,000 tested, about 20% had one in any assay.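 Assay: single dose, 48 h. Readout: percent growth (0 = no net growth; negative = cell death). Active: <10.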 Unmarked numbers belong to inactive results. Calls of active or inactive are those of the source.

Legend:
Assay in all cases: NCI-60 one-dose screen, 48 h (100 = growth as untreated, 0 = no growth, -100 = all killed)
Details in all cases: 10 µM
786-0 renal = system: 786-0 renal
MALME-3M melanoma = system: MALME-3M melanoma
MDA-MB-231 breast = system: MDA-MB-231 breast
SF-268 CNS = system: SF-268 CNS
SF-295 CNS = system: SF-295 CNS
UACC-257 melanoma = system: UACC-257 melanoma
UACC-62 melanoma = system: UACC-62 melanoma
SK-MEL-28 melanoma = system: SK-MEL-28 melanoma
SK-MEL-2 melanoma = system: SK-MEL-2 melanoma
SN12C renal = system: SN12C renal
TK-10 renal = system: TK-10 renal
ACHN renal = system: ACHN renal
CAKI-1 renal = system: CAKI-1 renal
A498 renal = system: A498 renal
OVCAR-8 ovarian = system: OVCAR-8 ovarian
OVCAR-5 ovarian = system: OVCAR-5 ovarian
IGROV1 ovarian = system: IGROV1 ovarian
OVCAR-3 ovarian = system: OVCAR-3 ovarian
HS 578T breast = system: HS 578T breast
NCI/ADR-RES ovarian = system: NCI/ADR-RES ovarian

SMILES	growth (786-0 renal)	growth (MALME-3M melanoma)	growth (MDA-MB-231 breast)	growth (SF-268 CNS)	growth (SF-295 CNS)	growth (UACC-257 melanoma)	growth (UACC-62 melanoma)	growth (SK-MEL-28 melanoma)	growth (SK-MEL-2 melanoma)	growth (SN12C renal)	growth (TK-10 renal)	growth (ACHN renal)	growth (CAKI-1 renal)	growth (A498 renal)	growth (OVCAR-8 ovarian)	growth (OVCAR-5 ovarian)	growth (IGROV1 ovarian)	growth (OVCAR-3 ovarian)	growth (HS 578T breast)	growth (NCI/ADR-RES ovarian)
O=C(CC(=O)Nc1ccc(Oc2ncnc3scc(Nc4n[nH]c(=S)s4)c23)cc1)Nc1ccc(Cl)cc1	101%	109%	73.8%	85%	99.6%	104%	53.6%	101%	98.3%	88.1%	137%	77.4%	62.9%	108%	93.5%	79%	62.2%	82.7%	86%	89.6%
O=C(CN1CCN(c2ncnc3c2cnn3-c2ccccc2)CC1)Nc1ccc(Cl)cc1	40.4%	-56.2% (active)	63.3%	44.3%	80.3%	49.9%	45.3%	72.8%	34.2%	46.6%	97.3%	-80.7% (active)	-39.7% (active)	78.7%	56.6%	85.6%	48%	51.8%	64.6%	48%
COc1ccc(NCc2cn(-c3ccc(C(=O)O)cc3)nc2-c2ccc(F)cc2)cc1C(F)(F)F	78.2%	27.3%	82.6%	53.8%	29.6%	64.9%	13.4%	33.3%	-30.9% (active)	32.2%	95.7%	43.1%	65.2%	112%	37.5%	72.4%	49.9%	53.4%	48.7%	64.4%
COc1cccc(C(=O)CSc2nc(-c3ccc(OCc4ccccc4)c(OC)c3)c(C#N)c(=O)[nH]2)c1	85.7%	98.3%	91.1%	97.4%	95.2%	94%	90.9%	96.5%	91.7%	85.6%	94.7%	99.9%	90.8%	95.4%	105%	100%	106%	106%	90.8%	96.9%
O=C(c1ccc(F)cc1)C(c1c[nH]c2ccccc12)c1c[nH]c2ccccc12	80.1%	69.5%	58.8%	63%	105%	86.3%	53.7%	63.6%	87.5%	42.6%	148%	39.4%	31.5%	98.3%	76.3%	52.5%	49.9%	46.9%	86.1%	54.7%
COc1ccccc1-n1cc(C#N)c(N)c1C(=O)c1ccc(Cl)cc1Cl	52.8%	37.6%	46.4%	47.3%	19.9%	52.7%	26.9%	57.5%	-51.3% (active)	35%	55.8%	48.3%	33.8%	-0.709% (active)	34.7%	49.9%	38%	17.8%	-2.89% (active)	16.4%
O=C1NC(=S)S/C1=C\c1cn(-c2ccccc2)nc1-c1ccc([N+](=O)[O-])cc1	17.9%	-5.53% (active)	24.7%	42.7%	5.23% (active)	-10.5% (active)	8.03% (active)	18.3%	-29.2% (active)	14.9%	19.3%	12.6%	14.5%	-2.74% (active)	18%	48.5%	29.2%	21.7%	30.1%	13.6%
